Assay [1] has as its target Bile acid receptor (Homo sapiens) (UniProt Q96RI1). Nature of the assay: ATG_IR1_CIS: Attagene CIS-FACTORIAL HepG2 Assay for human Nuclear Receptor Subfamily 1 Group H Member 4 (NR1H4), IR1 submotif (AID 2282946). To be noted: IR1 reporter transcription, actives raise or lower the signal. In short, it runs like this: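 Readout: reporter transcript levels by RT-PCR with fluorescent capillary electrophoresis, from HepG2 cells transiently transfected with multiplexed cis-regulated reporters and dosed 24 h. Gain- or loss-of-signal fitted versus DMSO negative control.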

Assay [2] can be described thus: ATG_GRE_CIS: Attagene CIS-FACTORIAL HepG2 Assay for human Glucocorticoid Response Elements (GRE) (AID 2282947). Conditions: HepG2 GRE cis-reporter, Attagene multiplex mRNA; actives raise or lower the signal. In outline:
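Cells (HepG2) bearing transfected cis-promoter reporter transcription units were treated with chemical for 24 hours. Reporter mRNA was measured via RT-PCR with capillary electrophoresis, and activity was fitted in both directions relative to DMSO.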

A short description of assay [3]: ATG_ISRE_CIS: Attagene CIS-FACTORIAL HepG2 Assay for human Interferon Regulatory Factor 1 (IRF1) binding to an Interferon-Stimulated Response Element (ISRE) (AID 2282948). Conditions: HepG2 ISRE cis-reporter (Attagene), mRNA transcription readout; actives raise or lower the signal. In outline:
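Multiplexed mRNA reporter readout in human liver HepG2 cells: cis-element-driven reporters transfected, compound added for 24 h, transcripts amplified, fluorescently labelled and sized by capillary electrophoresis; curve fitting bidirectional against DMSO.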

Assay [4] is described as follows: ATG_M_32_CIS: Attagene CIS-FACTORIAL HepG2 Assay for M32 Transcription Factor (Internal Marker) (AID 2282949).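 Also: background control marker of the multiplexed CIS panel rather than a real target.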 To be noted: HepG2 Attagene cis-factorial M32 reporter, mRNA; actives raise or lower the signal. In short, it runs like this: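 HepG2 human liver cells transiently transfected with cis-promoter-driven multiple reporter transcription units, dosed 24 h. Reporter mRNA quantified by RT-PCR, FAM-labelled primer extension, HpaI digest and capillary electrophoresis; bidirectional fit versus DMSO baseline.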

Assay [5] can be described thus: ATG_M_06_CIS: Attagene CIS-FACTORIAL HepG2 Assay for M06 Transcription Factor (Internal Marker) (AID 2282950). Conditions: HepG2 Attagene CIS-FACTORIAL M06 internal marker reporter; actives raise or lower the signal. In outline:
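Fluorescence-labelled RT-PCR products from cis-promoter reporter units, cut with HpaI and resolved by capillary electrophoresis, give the signal. Cells are human HepG2, dosed for 24 h. Serves as background control, fitted relative to DMSO.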

Assay [6] deals with Hepatocyte nuclear factor 6 (Homo sapiens) (UniProt Q9UBC0). Nature of the assay: ATG_HNF6_CIS: Attagene CIS-FACTORIAL HepG2 Assay for human Hepatocyte Nuclear Factor 6 (HNF6) (AID 2282952). To be noted: HepG2 Attagene cis-factorial HNF6 reporter transcription; actives raise or lower the signal. In short, it runs like this:
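Twenty-four-hour chemical treatment of reporter-transfected HepG2 cells precedes RNA isolation, DNase-treated reverse transcription and PCR of reporter sequences. Labelled fragments are sized by capillary electrophoresis and fitted bidirectionally versus DMSO.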

The target in assay [7] is Heat shock factor protein 1 (Homo sapiens) (UniProt Q00613). The assay can be described thus: ATG_HSE_CIS: Attagene CIS-FACTORIAL HepG2 Assay for human Heat Shock Transcription Factor 1 (HSE) (AID 2282953). To be noted: HepG2 HSE cis-reporter, Attagene RNA transcription; actives raise or lower the signal. In outline:
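After a 24 h incubation with test chemical, transfected HepG2 cells were harvested for RNA; reporter transcripts were measured by RT-PCR and capillary electrophoresis. Values reflect gain or loss of signal relative to DMSO.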

Assay [8] in a line: ATG_MRE_CIS: Attagene CIS-FACTORIAL HepG2 Assay for human Metal Responsive Element (MRE) (AID 2282954). Conditions: HepG2 MRE cis-reporter transcription, Attagene multiplex; actives raise or lower the signal. In short, it runs like this:
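Cells were transfected with cis-promoter reporter transcription units, then dosed for 24 h. RNA was reverse-transcribed, amplified, fluorescently labelled and resolved by capillary electrophoresis, and activity was fitted in both directions relative to DMSO.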

The nature of assay [9]: ATG_PBREM_CIS: Attagene CIS-FACTORIAL HepG2 Assay for human Phenobarbital-responsive Enhancer Module (PBREM) (AID 2282955). Conditions: HepG2 PBREM cis-reporter, Attagene multiplexed transcription; actives raise or lower the signal. In outline:
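Fluorescence of labelled reporter cDNA fragments, resolved by capillary electrophoresis, gives mRNA induction in transfected HepG2 cells treated for 24 h; DMSO serves as negative control and baseline.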

Assay [10] concerns the target Paired box protein Pax-6 (Homo sapiens) (UniProt P26367). The assay can be described thus: ATG_Pax6_CIS: Attagene CIS-FACTORIAL HepG2 Assay for human Paired Box 6 (PAX6) (AID 2282956). To be noted: HepG2 CIS-FACTORIAL PAX6 reporter transcription, RNA readout; actives raise or lower the signal. In short, it runs like this: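 Fluorescent RT-PCR products separated by capillary electrophoresis report PAX6-linked promoter mRNA in HepG2 cells 24 h post-dose. Curves fitted bidirectionally, DMSO as negative control.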

Assay [11] can be described thus: ATG_PXRE_CIS: Attagene CIS-FACTORIAL HepG2 Assay for human Pregnane X Receptor Element (PXRE) (AID 2282957). Conditions: HepG2 Attagene CIS-FACTORIAL PXRE reporter, mRNA; actives raise or lower the signal. In outline:
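Bidirectional activity, baselined to DMSO, derived from reporter mRNA fluorescence (RT-PCR plus capillary electrophoresis) in HepG2 cells bearing cis-promoter reporter units, 24 h exposure.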

Assay [12] is described as follows: ATG_PPRE_CIS: Attagene CIS-FACTORIAL HepG2 Assay for human Peroxisome Proliferator-activated Response Element (PPRE) (AID 2282958). Conditions: HepG2 PPRE cis-element reporter, Attagene transcription factor profiling; actives raise or lower the signal. In outline:
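Cells are first transfected transiently with the multiplexed reporter library, then dosed for 24 h. Total RNA is reverse-transcribed, amplified, fluorescently end-labeled and HpaI-cut before capillary electrophoresis; activity is fitted bidirectionally against DMSO controls.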

Assay [13] is described as follows: ATG_Sox_CIS: Attagene CIS-FACTORIAL HepG2 Assay for human SRY-box transcription factor (SOX) (AID 2282960). To be noted: HepG2 Attagene cis-factorial SOX reporter, mRNA; actives raise or lower the signal. In outline:
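Transient MRTU transfection of HepG2; 24 h compound incubation; TriZol RNA, oligo(dT) RT, PCR, 6-FAM primer extension, HpaI cut, CE. Bidirectional fit, DMSO = baseline.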

The target of assay [14] is Transcription factor Sp1 (Homo sapiens) (UniProt P08047). The assay can be described thus: ATG_Sp1_CIS: Attagene CIS-FACTORIAL HepG2 Assay for human Specificity Protein 1 (Sp1) (AID 2282961). Conditions: HepG2 Sp1 cis-reporter transcription, actives raise or lower the signal. In short, it runs like this:
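Endogenous Sp1 activity was gauged in human liver HepG2 cells bearing transfected reporter units under a cis-regulating promoter. After 24 h dosing, reporter mRNA was quantified by RT-PCR with capillary electrophoresis, and activity fitted bidirectionally versus DMSO.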

Assay [15] is described as follows: ATG_SREBP_CIS: Attagene CIS-FACTORIAL HepG2 Assay for human Sterol Regulatory Element Binding (SREBP) (AID 2282962). To be noted: HepG2 Attagene cis-factorial SREBP reporter, mRNA; actives raise or lower the signal. In outline:
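Endogenous factor activity is measured in HepG2 through multiplexed reporter units under cis-element control. Following a 24 h incubation, reporter transcripts are reverse-transcribed, PCR-amplified and sized by capillary electrophoresis; activity is fitted in both directions relative to DMSO.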

The target in assay [16] is Signal transducer and activator of transcription 3 (Homo sapiens) (UniProt P40763). The assay can be described thus: ATG_STAT3_CIS: Attagene CIS-FACTORIAL HepG2 Assay for human Signal Transducer and Activator of Transcription 3 (STAT3) (AID 2282963). Conditions: HepG2, Attagene cis-factorial STAT3 reporter transcription; actives raise or lower the signal. In short, it runs like this:
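HepG2, MRTU-transfected, 24 h dosing. RNA → RT → PCR → FAM label → HpaI → CE. Bidirectional fit vs DMSO.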

Assay [17] in a line: ATG_TCF_b_cat_CIS: Attagene CIS-FACTORIAL HepG2 Assay for human T-Cell-Factor with beta-catenin (TCF/b-cat) (AID 2282965). To be noted: HepG2 TCF/beta-catenin cis-reporter transcription, actives raise or lower the signal. In outline:
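Using capillary electrophoresis as the read-out, labelled reporter cDNA fragments from transiently transfected HepG2 were sized and quantified. Exposure lasted 24 hours; activity in either direction was referenced to DMSO.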

In assay [18] the target is Hypoxia-inducible factor 1-alpha (Homo sapiens) (UniProt Q16665). Nature of the assay: ATG_HIF1a_CIS: Attagene CIS-FACTORIAL HepG2 Assay for human Hypoxia Inducible Factor 1 (HIF1A) (AID 2282951). Conditions: HepG2 Attagene cis-factorial HIF1a reporter transcription; actives raise or lower the signal. In short, it runs like this: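 Measures endogenous transcription-factor activity through cis-regulated reporter mRNA in HepG2. Cells dosed 24 h; transcripts quantified by RT-PCR with 6-FAM-labelled products separated by capillary electrophoresis; DMSO serves as negative control.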
Hypoxia-inducible factor 1-alpha (Homo sapiens), sequence (Q16665 whole entry, looked up): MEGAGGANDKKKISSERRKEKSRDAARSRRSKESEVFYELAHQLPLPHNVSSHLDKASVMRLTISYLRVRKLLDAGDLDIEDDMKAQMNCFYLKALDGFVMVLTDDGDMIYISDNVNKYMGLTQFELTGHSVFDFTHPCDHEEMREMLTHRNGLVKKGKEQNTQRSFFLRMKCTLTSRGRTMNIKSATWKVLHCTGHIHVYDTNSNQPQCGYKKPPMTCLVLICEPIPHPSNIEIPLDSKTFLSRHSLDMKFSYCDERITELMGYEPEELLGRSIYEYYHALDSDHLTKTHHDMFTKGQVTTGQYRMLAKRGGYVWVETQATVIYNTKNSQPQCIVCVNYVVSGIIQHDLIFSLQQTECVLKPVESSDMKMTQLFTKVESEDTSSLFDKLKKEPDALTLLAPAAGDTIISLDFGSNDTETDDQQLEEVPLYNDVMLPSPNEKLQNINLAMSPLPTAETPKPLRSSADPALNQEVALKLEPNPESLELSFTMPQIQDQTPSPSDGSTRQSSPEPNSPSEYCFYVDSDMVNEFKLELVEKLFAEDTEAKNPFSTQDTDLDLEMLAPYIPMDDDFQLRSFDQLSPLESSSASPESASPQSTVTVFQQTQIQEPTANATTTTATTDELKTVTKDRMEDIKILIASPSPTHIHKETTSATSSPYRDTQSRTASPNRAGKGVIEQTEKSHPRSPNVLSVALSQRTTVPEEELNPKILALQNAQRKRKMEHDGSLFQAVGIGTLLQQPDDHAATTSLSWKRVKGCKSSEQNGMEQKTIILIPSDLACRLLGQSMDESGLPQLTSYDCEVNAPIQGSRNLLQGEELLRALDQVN

Assay [19] is described as follows: ATG_TA_CIS: Attagene CIS-FACTORIAL HepG2 Assay for human TA Basal Promoter (AID 2282964). To be noted: HepG2 Attagene CIS-factorial TA basal promoter reporter; actives raise or lower the signal. In outline:
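Multiplexed mRNA reporter assay, HepG2, 24 h. Reporter cDNA amplified, 6-FAM primer-extended, HpaI-cut, CE-sized; DMSO = negative control and baseline.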

The nature of assay [20]: ATG_RORE_CIS: Attagene CIS-FACTORIAL HepG2 Assay for human RAR-related Orphan Receptor Element (RORE) (AID 2282959). To be noted: HepG2 Attagene cis-factorial RORE reporter, mRNA; actives raise or lower the signal. In outline:
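Cells were HepG2 carrying transfected cis-regulated reporter constructs, dosed for 24 hours. Total RNA was reverse-transcribed and reporter cDNA amplified, fluorescently labeled and sized by capillary electrophoresis. Activity was fitted bidirectionally relative to DMSO.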

“And” between values parts separate entries of the source, which are not always exact repeats. Equal values may be shown once. Some structures have more than one record in an assay (separate samples or runs), and their calls can disagree. The source made the active and inactive calls. The calls were made as follows: active = hit-call score of the fitted dose curve at least 0.9, where 1 is the maximum; inactive = score below 0.9.

Heat shock factor protein 1 (Homo sapiens), sequence (Q00613 whole entry, looked up): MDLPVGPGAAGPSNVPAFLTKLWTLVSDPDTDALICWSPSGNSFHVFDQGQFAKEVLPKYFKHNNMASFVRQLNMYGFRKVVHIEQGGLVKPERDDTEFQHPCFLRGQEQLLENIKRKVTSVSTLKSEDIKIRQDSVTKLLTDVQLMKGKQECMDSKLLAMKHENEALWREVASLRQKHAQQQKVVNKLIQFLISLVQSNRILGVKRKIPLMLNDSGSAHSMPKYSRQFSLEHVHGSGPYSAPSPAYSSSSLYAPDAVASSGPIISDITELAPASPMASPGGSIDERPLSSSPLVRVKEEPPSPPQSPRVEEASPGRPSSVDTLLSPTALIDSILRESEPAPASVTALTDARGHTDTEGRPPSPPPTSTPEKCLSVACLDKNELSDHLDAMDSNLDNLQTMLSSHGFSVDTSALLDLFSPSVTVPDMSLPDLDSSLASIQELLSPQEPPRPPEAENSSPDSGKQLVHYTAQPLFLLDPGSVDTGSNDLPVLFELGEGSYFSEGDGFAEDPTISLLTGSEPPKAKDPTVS
Paired box protein Pax-6 (Homo sapiens), sequence (P26367 whole entry, looked up): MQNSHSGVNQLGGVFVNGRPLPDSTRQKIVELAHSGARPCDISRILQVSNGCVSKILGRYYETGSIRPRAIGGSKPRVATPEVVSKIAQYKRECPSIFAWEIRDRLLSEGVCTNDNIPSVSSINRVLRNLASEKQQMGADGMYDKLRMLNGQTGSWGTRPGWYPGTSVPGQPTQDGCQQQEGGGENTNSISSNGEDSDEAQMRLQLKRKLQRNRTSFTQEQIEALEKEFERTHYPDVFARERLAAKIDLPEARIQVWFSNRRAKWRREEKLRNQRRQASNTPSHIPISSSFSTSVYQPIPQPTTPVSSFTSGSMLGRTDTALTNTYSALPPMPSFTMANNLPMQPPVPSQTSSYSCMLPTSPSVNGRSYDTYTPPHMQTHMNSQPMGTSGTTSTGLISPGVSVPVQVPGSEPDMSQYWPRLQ
Signal transducer and activator of transcription 3 (Homo sapiens), sequence (P40763 whole entry, looked up): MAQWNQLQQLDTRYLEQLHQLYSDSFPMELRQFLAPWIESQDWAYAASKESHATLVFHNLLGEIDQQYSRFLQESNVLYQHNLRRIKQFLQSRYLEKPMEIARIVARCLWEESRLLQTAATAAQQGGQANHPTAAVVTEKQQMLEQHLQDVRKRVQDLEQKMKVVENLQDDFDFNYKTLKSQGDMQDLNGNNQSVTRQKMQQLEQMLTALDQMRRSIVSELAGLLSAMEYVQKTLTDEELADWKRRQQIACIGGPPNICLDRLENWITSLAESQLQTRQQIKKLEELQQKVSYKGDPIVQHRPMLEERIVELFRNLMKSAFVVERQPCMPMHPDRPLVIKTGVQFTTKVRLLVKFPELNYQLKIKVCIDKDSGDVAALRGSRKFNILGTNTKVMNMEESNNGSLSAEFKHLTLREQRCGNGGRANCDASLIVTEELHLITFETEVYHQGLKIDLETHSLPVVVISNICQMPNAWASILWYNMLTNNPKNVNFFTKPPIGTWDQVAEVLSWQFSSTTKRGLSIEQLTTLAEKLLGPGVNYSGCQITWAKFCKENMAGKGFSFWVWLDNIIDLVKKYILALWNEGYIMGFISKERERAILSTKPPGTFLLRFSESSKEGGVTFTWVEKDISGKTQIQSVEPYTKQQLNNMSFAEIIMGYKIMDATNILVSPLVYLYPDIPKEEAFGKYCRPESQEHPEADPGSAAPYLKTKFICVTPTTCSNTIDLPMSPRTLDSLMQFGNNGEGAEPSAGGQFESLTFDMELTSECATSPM
Transcription factor Sp1 (Homo sapiens), sequence (P08047 whole entry, looked up): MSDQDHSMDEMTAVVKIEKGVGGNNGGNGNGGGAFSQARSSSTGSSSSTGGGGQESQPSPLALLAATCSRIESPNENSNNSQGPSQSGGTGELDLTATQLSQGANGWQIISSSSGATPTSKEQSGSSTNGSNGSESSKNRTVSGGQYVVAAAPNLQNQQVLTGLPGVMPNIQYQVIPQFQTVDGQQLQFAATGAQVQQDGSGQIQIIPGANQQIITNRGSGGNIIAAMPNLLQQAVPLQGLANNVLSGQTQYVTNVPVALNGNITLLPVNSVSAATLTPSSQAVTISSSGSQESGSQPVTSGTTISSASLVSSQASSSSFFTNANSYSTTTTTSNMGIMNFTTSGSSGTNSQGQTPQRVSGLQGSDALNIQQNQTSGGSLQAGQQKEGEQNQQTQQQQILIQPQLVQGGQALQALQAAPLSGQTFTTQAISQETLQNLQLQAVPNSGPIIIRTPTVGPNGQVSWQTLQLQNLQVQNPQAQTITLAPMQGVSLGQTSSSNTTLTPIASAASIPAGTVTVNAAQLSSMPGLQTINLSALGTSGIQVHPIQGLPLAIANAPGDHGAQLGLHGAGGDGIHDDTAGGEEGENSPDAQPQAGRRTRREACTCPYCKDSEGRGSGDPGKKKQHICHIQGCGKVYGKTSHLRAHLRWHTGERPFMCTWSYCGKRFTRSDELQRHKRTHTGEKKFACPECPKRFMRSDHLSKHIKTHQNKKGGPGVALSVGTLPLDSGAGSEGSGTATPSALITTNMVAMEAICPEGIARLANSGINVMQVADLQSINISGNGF
Bile acid receptor (Homo sapiens), sequence (Q96RI1 whole entry, looked up): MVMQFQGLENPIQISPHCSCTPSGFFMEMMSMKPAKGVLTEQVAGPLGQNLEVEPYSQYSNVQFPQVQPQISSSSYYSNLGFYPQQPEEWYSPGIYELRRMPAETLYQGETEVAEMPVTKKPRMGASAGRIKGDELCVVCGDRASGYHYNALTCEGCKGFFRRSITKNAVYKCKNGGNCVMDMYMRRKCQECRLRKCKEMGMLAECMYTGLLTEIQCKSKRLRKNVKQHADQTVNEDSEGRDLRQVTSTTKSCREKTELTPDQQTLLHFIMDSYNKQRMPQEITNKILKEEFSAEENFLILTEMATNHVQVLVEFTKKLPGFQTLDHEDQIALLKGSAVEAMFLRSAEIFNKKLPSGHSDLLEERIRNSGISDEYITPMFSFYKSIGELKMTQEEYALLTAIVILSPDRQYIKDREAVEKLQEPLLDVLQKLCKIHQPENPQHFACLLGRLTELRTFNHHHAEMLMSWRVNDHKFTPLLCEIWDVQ
Hepatocyte nuclear factor 6 (Homo sapiens), sequence (Q9UBC0 whole entry, looked up, the tested form may be a part): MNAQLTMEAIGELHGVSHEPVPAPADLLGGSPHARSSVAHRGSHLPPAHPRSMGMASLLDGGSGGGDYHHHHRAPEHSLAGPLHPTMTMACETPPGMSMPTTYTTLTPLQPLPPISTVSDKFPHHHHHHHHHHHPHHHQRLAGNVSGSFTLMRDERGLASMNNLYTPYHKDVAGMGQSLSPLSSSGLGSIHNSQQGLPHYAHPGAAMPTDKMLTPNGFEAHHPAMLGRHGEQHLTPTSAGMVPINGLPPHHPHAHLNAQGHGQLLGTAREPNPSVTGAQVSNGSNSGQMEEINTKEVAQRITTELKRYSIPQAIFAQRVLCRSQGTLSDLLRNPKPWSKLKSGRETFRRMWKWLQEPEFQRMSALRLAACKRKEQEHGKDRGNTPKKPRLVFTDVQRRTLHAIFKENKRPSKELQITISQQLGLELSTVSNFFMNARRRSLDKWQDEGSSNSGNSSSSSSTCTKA

The AC50 is the midpoint of the concentration-response curve, whichever way the signal moves. As to `O=c1[nH]sc2ccccc12`, the result in assay [1], in assay [2], in assay [4], in assay [5], in assay [6] and in assay [8] was inactive. For the same compound, the result in assay [9], in assay [10], in [12], in assay [14], in [15] and in assay [16] was inactive. In addition, the AC50 was 33.4 µM (active) in assay [3]; 52.8 µM (active) in assay [7]; 51.7 µM (active) in assay [11]; 42.9 µM (active) in assay [13]; 44.4 µM (active) in assay [17].
Take `CCCCCCCCOC(=O)c1cc(O)c(O)c(O)c1`: the result in [1], in [2], in assay [3], in assay [4], in assay [5] and in assay [6] was inactive. Besides, the compound was called inactive in assay [7], in assay [8], in [9], in [10], in [12] and in [13]. The result in assay [14], in assay [15], in assay [16], in assay [19] and in assay [17] was inactive. The concentration at half-maximal activity (AC50) in [18] was 16.9 µM (active); in [11], 11.1 µM (active).
With `CCCCOC(=O)c1ccc(O)cc1`, the result in assay [1], in assay [2], in assay [3], in assay [4], in [5] and in [6] was inactive. Moreover, the call in assay [7], in assay [8], in [9], in assay [10], in [11] and in [12] was inactive. For the same compound, the outcome in assay [20], in assay [13], in [14], in assay [15], in assay [16] and in assay [19] was inactive. The AC50 in assay [3] is 148 µM (active) and 151 µM (active); in assay [7] it was 148 µM (active); in [8], 143 µM (active) and 129 µM (active); in assay [9], 58.9 µM (active); in assay [10], 81.5 µM (active); in assay [11] it was 27 µM (active) and 24.1 µM (active). The AC50 is 63.3 µM (active) and 65.9 µM (active) and 24.9 µM (active) in assay [12]; 65 µM (active) in assay [20]; 100 µM (active) in [13]; 19.8 µM (active) in [15]; 79 µM (active) in assay [19].

For the origin of these results see PubChem BioAssay (EPA / NIEHS).
